This is a sample that favours compounds with a hit; in the whole collection about 3.3% have one here.
ERa coact inh: ERα–SRC-1 coactivator interaction inhibitors, primary screen, biochemical, TR-FRET, ERα LBD, estradiol-bound; Estrogen receptor (Homo sapiens), P03372; TR-FRET ER-alpha LBD / SRC-1 peptide; inhibition, % at 25.6 µM; hit rate 1.7% among 86,000; in the data active = inhibition above about 50%;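 also: 0% = receptor plus peptide control and 100% = peptide only without receptor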
FAK inh: FAK kinase inhibitors, primary screen, biochemical. hit rate 0.84% among 97,000. biochemical FAK kinase activity assay. inhibition, %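 (tested at 7 µM)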. AID 727, 2007; in the data active = inhibition above about 19%;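 also: 0% = DMSO and 100% = reference compound high control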
ERb coact inh: inhibitors of ERβ-SRC1 coactivator interaction, primary screen, biochemical, TR-FRET, ERβ LBD, SRC-1 peptide | Estrogen receptor beta (Homo sapiens), Q92731 | TR-FRET ER-beta LBD / SRC1-Cy5 peptide binding; receptor agonist-loaded with 1 µM estradiol | inhibition, % at 25.6 µM | hit rate 1.3% among 86,000 | AID 633, 2007;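 active = compounds whose percent inhibition of the receptor-coactivator binding signal exceeds about 50% in the single-dose screen, limit read from the data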;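 also: 0% = receptor plus peptide wells without compound and 100% = peptide-only wells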
Candida biofilm: clotrimazole potentiators killing Candida biofilms, primary screen, with clotrimazole, Alamar Blue. AID 834, 2007. hit rate 0.14% among 85,000. C. albicans biofilm + clotrimazole. inhibition, % at 6 µM;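 active = inhibition above 20%; inactive = inhibition below 20%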;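 also: preformed 24 hr biofilms exposed to compound for 48 hr; 0% = biofilm without compound and 100% = blank killed by clotrimazole plus chlorhexidine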
Smad3 inh: Smad3/FoxH1 peptide binding inhibitors, primary screen, biochemical, TR-FRET. AID 630, 2007. hit rate 0.29% among 88,000. Mothers against decapentaplegic homolog 3 (Homo sapiens), P84022. TR-FRET Smad3/Dy647-FoxH1 peptide binding, europium anti-His. inhibition, % at 25 µM;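 active = compounds that reduce the energy-transfer binding signal between the protein and its labelled peptide by more than half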;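 also: 0% = Smad3 plus labelled peptide maximal FRET and 100% = peptide-only background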
Target sequence (P84022 whole entry, looked up): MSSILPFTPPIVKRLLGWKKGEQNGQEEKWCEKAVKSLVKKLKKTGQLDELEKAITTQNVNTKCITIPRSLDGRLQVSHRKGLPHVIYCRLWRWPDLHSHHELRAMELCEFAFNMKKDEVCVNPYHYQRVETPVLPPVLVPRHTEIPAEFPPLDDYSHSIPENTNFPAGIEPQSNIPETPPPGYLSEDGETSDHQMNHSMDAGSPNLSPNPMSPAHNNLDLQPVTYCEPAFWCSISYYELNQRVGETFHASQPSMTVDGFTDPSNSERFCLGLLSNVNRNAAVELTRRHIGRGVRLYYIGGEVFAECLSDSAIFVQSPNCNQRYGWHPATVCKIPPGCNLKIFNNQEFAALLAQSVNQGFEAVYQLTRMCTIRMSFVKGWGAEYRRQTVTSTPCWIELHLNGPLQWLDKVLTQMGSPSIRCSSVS
ERa SRC1 pot: enhancers of ERα–SRC-1 coactivator binding, primary screen, biochemical, TR-FRET, ERα LBD, low estradiol; coactivator binding (% of control), % at 25.6 µM; AID 639, 2007; Estrogen receptor (Homo sapiens), P03372; TR-FRET ERalpha-LBD/SRC-Cy5 coactivator binding, 2 h; 100 = basal binding, no effect; hit rate 1.3% among 86,000; in the data active = activity above about 200%;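 also: binding measured in presence of low estradiol as agonist stimulus; 0% = peptide alone without receptor and 100% = receptor with peptide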
Starred values were filed as active, the others as inactive; [ ] = another dose, or the depositor's remark.

Screening CCC(=O)Nc1c(C#N)c2nc3ccccc3nc2n1-c1ccccc1C returned ERa coact inh 7, ERb coact inh 18, Candida biofilm 2, Smad3 inh -5 and ERa SRC1 pot 124.
Screening N#Cc1cc2ccccc2nc1SCC(=O)Nc1ccccc1N1CCOCC1 returned FAK inh -2.
`CCc1nn2c(=O)cc(CSc3nc4sc5c(c4c(=O)n3C)CCCC5)nc2s1` gave ERa coact inh 38, FAK inh 7, ERb coact inh 53*[fluorescence artefact?], Candida biofilm 7, Smad3 inh -1 and ERa SRC1 pot 85.
Screening N#C/C(=C(/O)COC(=O)CCCNC(=O)c1ccc(Cl)cc1)c1nc2ccccc2[nH]1 returned ERa coact inh 52*[fluorescence artefact?], FAK inh -1, ERb coact inh 40, Candida biofilm 5, Smad3 inh -3 and ERa SRC1 pot 66.
For O=C(CSc1oc(-c2ccccc2)nc1S(=O)(=O)c1ccc(F)cc1)NCC1CCCO1 (centres undefined) the results were ERa coact inh 20, FAK inh -13, ERb coact inh 7, Candida biofilm 4, Smad3 inh 5 and ERa SRC1 pot 148.
Screening COC(=O)Nc1ccc(=O)n(Cc2c(Cl)cccc2Cl)c1 returned FAK inh -2.
COc1ccc2c(c1)c(=O)oc1cc(OCC(=O)N3CCCC(C)C3)ccc12 (centres undefined) was read as ERa coact inh 36, FAK inh 5, ERb coact inh 48, Candida biofilm -9, Smad3 inh 7 and ERa SRC1 pot 132.
CN(C)CCCOC(=O)Cc1ccc(Cl)cc1 was read as ERa coact inh -4, FAK inh -1, ERb coact inh -2, Candida biofilm 7, Smad3 inh 11 and ERa SRC1 pot 141.
`O=C(CSc1ncnc2c1oc1ccccc12)c1cccs1` gave ERa coact inh 8, FAK inh -14, ERb coact inh 13, Candida biofilm 4, Smad3 inh 1 and ERa SRC1 pot 283*[fluorescence artefact?].
NC(=O)CSc1ncnc2c1oc1ccccc12 was read as ERa coact inh 14, FAK inh -23, ERb coact inh 11, Candida biofilm 6, Smad3 inh 18 and ERa SRC1 pot 70.
Screening O=c1c2c3nc4ccccc4nc3n(-c3ccc4c(c3)OCCO4)c2ncn1C1CCCC1 returned ERa coact inh 1, ERb coact inh -1, Candida biofilm -1, Smad3 inh -10 and ERa SRC1 pot 97.
Screening Cc1cc2cc(CNC(=O)c3ccc(Br)o3)ccc2n1C returned ERa coact inh 74*[fluorescence artefact?], ERb coact inh 43, Candida biofilm 6, Smad3 inh -3 and ERa SRC1 pot 62.
`C/C(N)=C(/C#N)C(=O)CSc1nc2ccc(C)cc2[nH]1` gave ERa coact inh 36, ERb coact inh 57*[fluorescence artefact?], Candida biofilm -5, Smad3 inh -6 and ERa SRC1 pot 50.
Screening O=C(CN1C(=O)C2C3C=CC(C3)C2C1=O)N1CCc2ccccc2C1 (centres undefined) returned ERa coact inh -18, FAK inh -2, ERb coact inh -28, Candida biofilm 6, Smad3 inh 15 and ERa SRC1 pot 108.
For CCOc1cccc(CNc2ccc(O)cc2)c1OCc1ccccc1Cl the results were FAK inh 37*.
C#CCn1c(S(=O)(=O)Cc2ccc(F)cc2)nc(-c2ccccc2)c1-c1ccccc1 was read as FAK inh 3.
Screening CC(C)c1nc2oc3c(NCc4cccnc4)ncnc3c2c2c1CCC2 returned ERa coact inh -10, ERb coact inh 16, Candida biofilm 2, Smad3 inh -5 and ERa SRC1 pot 515*[fluorescence artefact?].
For CC(C)C(=O)Nc1nnn(C)n1 the results were ERa coact inh -7, FAK inh 3, ERb coact inh -14, Candida biofilm 4, Smad3 inh -1 and ERa SRC1 pot 111.
For Cc1cc([N+](=O)[O-])c(NCCCCCCO)c([N+](=O)[O-])c1 the results were FAK inh 4.
Screening COc1ccc2nc(NC(=O)c3cc(C)oc3C)sc2c1 returned ERa coact inh 12, FAK inh 0, ERb coact inh 4, Candida biofilm -2, Smad3 inh 4 and ERa SRC1 pot 208*.
Screening CC(=O)c1cccc(NC(=O)CN(c2ccccc2)S(C)(=O)=O)c1 returned ERa coact inh 28, ERb coact inh 48, Candida biofilm 5, Smad3 inh 58* and ERa SRC1 pot 711*[fluorescence artefact?].
`CC(=O)c1cccc(NC(=O)C2CCCCC2)c1` gave ERa coact inh -22, FAK inh 2, ERb coact inh -34, Smad3 inh 2 and ERa SRC1 pot 263*.
For CC(=O)CCc1c(C)c2cccc(C)c2[nH]c1=O the results were ERa coact inh 4, ERb coact inh 82*[fluorescence artefact?], Candida biofilm 7, Smad3 inh -1 and ERa SRC1 pot 95.
`COc1cccc2cc(C(=O)N3CCC(C)CC3)c(=O)oc12` gave ERa coact inh -5, FAK inh 3, ERb coact inh -1, Candida biofilm 10, Smad3 inh 2 and ERa SRC1 pot 102.
For Nn1c(SCC(=O)N2CCOCC2)nnc1-c1ccccc1Cl the results were ERa coact inh -4, FAK inh 1, ERb coact inh 0, Candida biofilm 0, Smad3 inh 9 and ERa SRC1 pot 113.
For COc1ccc(NC(=O)c2cc(CN3C(=O)c4ccccc4C3=O)ccc2OC)cn1 the results were ERa coact inh 83*[fluorescence artefact?], FAK inh 3, ERb coact inh 47, Candida biofilm 6, Smad3 inh -7 and ERa SRC1 pot 96.
O=C(Nc1ccc2oc(-c3cccnc3)nc2c1)c1cccnc1 was read as ERa coact inh 4, FAK inh 1, ERb coact inh 6, Candida biofilm 7, Smad3 inh 4 and ERa SRC1 pot 128.
Screening CCC(C)n1c(C)nc2c(c1=O)c1nc3ccccc3nc1n2-c1ccc2c(c1)OCCO2 (centres undefined) returned ERa coact inh 44, ERb coact inh 31, Candida biofilm 8, Smad3 inh 14 and ERa SRC1 pot 256*[fluorescence artefact?].

Assay outcomes as filed in PubChem.
